LmPK inh: inhibitors of Leishmania mexicana pyruvate kinase; AID 1721; Potency, µM (series often up to 57.5 µM), most hits filed as inhibitors; purified LmPK, Kinase-Glo ATP luminescence, 1 h; 290,000 compounds, 0.37% hits; active means well fitted curve in the direction sought with a large enough effect; inconclusive means small, poorly fitted or top-dose-only effect, or another doubt; inactive means no such curve, though single readings can be large; an effect the other way counts as inactive or inconclusive
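ATP generated from ADP (0.1 mM) and PEP (0.5 mM) by 0.1 nM LmPK over 1 h at room temperature (pH 7.2 imidazole buffer) was detected by coupled luciferase luminescence. Values were normalized to uninhibited and no-enzyme wells.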
NS1 function inh: influenza NS1 inhibition; Potency, µM (titrated, usually from 46.1 µM); 270,000 compounds, 0.4% hits; AID 2326; further: actives are rising curves; nearly all actives have a fitted effect of over 50% in size
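Read-out: OD600 growth recovery of NS1-expressing budding yeast. Cells grown overnight at 30C in -URA glucose medium, washed, resuspended and diluted 1:100 in 2% galactose assay medium, pH 6.0. Same strain lacking NS1 served as positive control.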
FBPA Giardia inh: blocks Giardia fructose-bisphosphate aldolase activity. Potency, µM (titrated, usually from 59.6 µM), usual class: inhibitors. AID 2451. purified Giardia FBPA. 290,000 compounds, 0.71% hits; active means well fitted curve in the direction sought with a large enough effect; inconclusive means small, poorly fitted or top-dose-only effect, or another doubt; inactive means no such curve, though single readings can be large; an effect the other way counts as inactive or inconclusive; further: nearly all actives have a fitted effect of over 55% in size
Target sequence (A8B2U2 whole entry, looked up): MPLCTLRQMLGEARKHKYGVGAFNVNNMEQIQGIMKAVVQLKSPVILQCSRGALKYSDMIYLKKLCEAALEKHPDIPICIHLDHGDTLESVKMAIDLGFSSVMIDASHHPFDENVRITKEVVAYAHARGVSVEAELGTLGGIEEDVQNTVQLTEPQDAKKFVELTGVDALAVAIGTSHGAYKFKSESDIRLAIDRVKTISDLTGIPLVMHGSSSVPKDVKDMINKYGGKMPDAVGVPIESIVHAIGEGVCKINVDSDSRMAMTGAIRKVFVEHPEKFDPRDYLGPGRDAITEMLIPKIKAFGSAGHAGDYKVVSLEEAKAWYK
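40 nM FBPA preincubated 10 min at RT with compound (up to 57.5 uM final), then substrate plus GAPDH/TPI/NAD/arsenate coupling and diaphorase/resazurin added. Fluorescence read after 20 min at RT, 525/598 nm.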
Cycloheximide cs: counter-screen for Shiga toxin inhibitors: cycloheximide protein synthesis inhibition; cell reporter, cycloheximide protein synthesis inhibition counterscreen; max response, %; 300,000 compounds, 12% hits; AID 2314; in the data active means max response mostly above about 13%, no sharp cut-off; inactive means mostly below about 14%; further: read at 38.3 µM for the half of the compounds with a filed dose
Shiga toxin inh: blocks Shiga toxin action in Vero cells | Vero cells, Shiga toxin protein synthesis inhibition reporter | AID 2315 | 290,000 compounds, 9.2% hits | inhibition, % at 38.7 µM; in the data active means inhibition mostly above about 28%, no sharp cut-off; inactive means mostly below about 43%
Flu NS1 inh: influenza NS1 function inhibition validation. shares compounds with NS1 function inh. influenza NS1 function cell assay, 15-point titration. activity change, negative = inhibition, % at 32.9 µM. 1,400 tested, under 10 active. AID 492980
Flu PR8 replic: reduces influenza A/PR/8/34 replication in MDCK cells; 95 compounds, 30% hits; AID 504647; shares compounds with NS1 function inh; MDCK infected influenza A/PR/8/34, virus titer TCID50; stronger effect = lower value; virus titer (log TCID50), log10 TCID50 at 5 µM; call rule not given here
Hits are given with their value; - = inactive; ? = inconclusive; . = not tested or not shown; ! = not confirmed by another sample; [ ] = another dose, or the depositor's remark. Compounds with a hit are over-represented: about 14% of the library has one in this group of screens. Unless noted, the call rests on the fitted dose curve.

SMILES	LmPK inh	NS1 function inh	FBPA Giardia inh	Cycloheximide cs	Shiga toxin inh	Flu NS1 inh	others
O=C1[C@H]2CCn3c(=O)n(-c4ccccc4)c(=O)n3[C@H]2[C@H](O)[C@H]2O[C@@H]12	.	.	-[12.9 µM]	.	.	.
Cc1ccc(NC(=O)c2ccccc2SCC(=O)N2CCCC2)cc1S(=O)(=O)N(C)C	-	-	.	-	-	.
COc1cccc(-c2cc(=O)c3cc(NC(=O)c4ccc(N(C)C)cc4)ccc3[nH]2)c1	-	12.6µM	-	-	-	-
c1ccc(Nc2cc(Nc3ccccc3)[nH]n2)cc1	-	4.47µM	-	-	-	-
O=C(CCc1nnc2ccc(NCc3ccco3)nn12)Nc1cccc(F)c1	-	-	.	-	-	.
COc1cccc(CN2CCN(CC#Cc3ccccc3)CC2CCO)c1 (centres undefined)	-	-	-	-	-	.
COc1ccc(C(=O)NCC(=O)N/N=C/c2ccc(C)o2)cc1OC	-	-	-	-	-	.
O=C1CCC[C@@H](C(C(=O)OCc2ccccc2)C(=O)OCc2ccccc2)C1	.	.	-[12.9 µM]	.	.	.
CCc1ccc(C(=O)NNC(=O)c2ccc(=O)n(C)n2)cc1	-	-	.	-	-	.
O=C(c1ccccc1F)N1CCc2ccccc21	-	-	-	-	-	.
O=C(CCn1c(=S)[nH]c2ccccc2c1=O)Nc1ccc(F)cc1	-	-	.	-	-	.
O=C(N/N=C/c1ccc[nH]1)c1cccc([N+](=O)[O-])c1	-	-	-	-	-	.
C#CCOc1ccc(/C=C2/C(=O)N(c3cccc(C(=O)O)c3)N=C2C)cc1OC	-	11.2µM	-	-	-	?
NC(=S)N/N=C/c1ccccc1OCCSc1ccc(Cl)cc1	-	10µM	-	-	-	?
CSc1ccccc1C(=O)Nc1ccccc1C(=O)NC(C)C	-	-	-	-	-	.
CC(=O)O[C@]1(C)CC[C@]23CC1C(C)(C)C2CC[C@@H]3C (some centres undefined)	.	.	-	.	.	.
CCC1CCCN1Cn1cnc2c([nH]c3ccc(C)cc32)c1=O (centres undefined)	-	?	-	-	-	-
Cc1nn(-c2ccccc2)c(C)c1/C=N/NC(=O)c1cc(-c2ccc(Cl)s2)[nH]n1	-	8.9µM	-	-	-	-
COCCn1nnnc1C(c1cc2ccc(OC)cc2[nH]c1=O)N1CCN(C2CCCCC2)CC1 (centres undefined)	-	4.5µM	-	-	-	-	Flu PR8 replic=7.5
Cc1ccc(NC(=O)CC2SC(=O)NC2=O)cc1 (centres undefined)	-	6.3µM	-	-	-	-
COc1ccc(N=C2SC(CC(=O)Nc3ccccc3OC)C(=O)N2Cc2ccco2)cc1 (centres undefined)	-	10µM	-	24	40	-
O=C(Nc1ccsc1C(=O)O)c1ccccc1Cl	-	-	-	-	-	.
CC(C)(C)NC(=O)NC(=O)CN1CCN(c2cccc(Cl)c2)CC1	-	7.94µM	-	-	-	-	Flu PR8 replic=-
Cc1nn(CC(=O)NCCCN2C(C)CCCC2C)c(=O)c2cc3occc3n12 (centres undefined)	-	-	.	-	-	.
COc1cccc(CN2CC(O)=C(c3nc(-c4ccc(Cl)cc4)cs3)C2=N)c1	-	5µM	-	-	-	-
SMILES	LmPK inh	NS1 function inh	FBPA Giardia inh	Cycloheximide cs	Shiga toxin inh	Flu NS1 inh	others
CCOc1cc(-c2c(C#N)c(=O)[nH]c3c2c(C)nn3-c2ccc(F)cc2)ccc1O	-	7.9µM	?	-	-	-	Flu PR8 replic=4
CCC(=O)N1N=C(c2ccc(C)o2)CC1c1ccc(N(C)C)cc1 (centres undefined)	-	.	-	-	-	.
O=C(COc1ccc(Cl)cc1)N1CCN(c2ccc([N+](=O)[O-])c(N3CCCCC3)c2)CC1	-	11.2µM	-	-	-	?
O=C(CCc1ccc(O)cc1)c1c(O)cc(O)cc1O	-	13µM!	-	20	-	-
O=C(COc1ccccc1Cl)N1CCN(c2ccc([N+](=O)[O-])c(N3CCCCC3)c2)CC1	-	?	-	-	-	-
CN(C)CN1C(=O)S/C(=C2/C(=O)N(CN(C)C)c3ccccc32)C1=O	.	-	.	.	.	.
CN(C(=O)CSc1nc2ccccc2s1)c1c(N)n(Cc2ccccc2)c(=O)[nH]c1=O	-	-	-	-	-	.
COc1cc(C(=O)NCCC(c2ccccc2)c2ccccc2)cc(OC)c1OC	-	-	-	-	-	.
Cc1c(N/N=C(\C#N)C(=O)c2ccc(Cl)cc2)c(=O)n(-c2ccccc2)n1C	-	?	?	-	-	?
Cc1ccc(NS(=O)(=O)c2cccc(C(=O)NCCc3c[nH]c4ccccc34)c2)c(C)c1	-	11µM	-	-	-	-
Cc1cc(N2CCCC2)nc(-c2ccccc2O)n1	-	0.708µM	-	-	-	-
CSc1nnc(-c2ccccc2)c(-c2ccccc2)n1	-	-	-	-	-	.
CCOC(=O)N1CCC(NC(=O)c2ccccc2C(=O)O)CC1	-	?	-	-	-	-
CCOC(=O)Cn1nnnc1CN(Cc1cccs1)Cc1cc2cc(C)ccc2[nH]c1=O	-	-	-	-	-	.
COC(=O)N1C2(C=CC1(C)C(=O)NCc1ccc(N(C)C)cc1)CCCCC2 (centres undefined)	.	.	-	.	.	.
COc1cc2c(cc1OC)[C@@]13CCN4C=C5CCO[C@H]6CC(=O)N2[C@@H]1C6[C@H]5C[C@H]43 (some centres undefined)	.	-	.	.	.	.
Cn1c(=O)c2c(n(Cc3ccccc3)c1=O)NC(=O)C2CC(=O)NCc1cccc(Cl)c1 (centres undefined)	-	14.1µM	-	-	-	-
O=C(O)Cc1c(Cl)ccc(Cl)c1Cl	.	.	-	-	-	.
COC(=O)CN1C(=S)N(Cc2ccccc2)C(=O)C1CC(=O)Nc1ccc(Br)cc1 (centres undefined)	-	11.2µM	-	-	-	-
O=c1[nH]c(C2CCCN(S(=O)(=O)c3ccc(F)cc3)C2)nc2c1nnn2Cc1ccc(F)cc1 (centres undefined)	-	?	-	-	-	-
CN(C)CCN=Cc1c(O)n(-c2cccc3ccccc23)c(=O)[nH]c1=O	-	?	-	-	-	-
COc1ccc(C(=O)N2CCC[C@@]3(CCN(Cc4ccncc4)C3)C2)cc1	.	.	-	.	.	.
COc1cccc(NS(=O)(=O)c2ccc3c(c2)C2C=CCC2C(c2ccc(C(=O)O)cc2)N3)c1 (centres undefined)	-	10µM	-	-	-	-
Cc1cc(C(=O)Nc2nnc(-c3ccccc3)s2)no1	-	?	-	-	-	?
